Measurements taken from the supplement of paper PMC4371806.
The full ranking holds about 1,600 compounds; the median of “plate-normalized OD600 growth (mean of duplicates)” is about 0.31, and the lowest 2% start at about 0.23. The list comes from a sample in which the lowest values are over-represented; it also holds similar structures and randomly drawn compounds.

Tested on: Escherichia coli BW25113
Assay: plate-normalized OD600 growth (mean of duplicates) (OD600 (normalized)); higher = more growth (less inhibition)
Settings: 10 µM
Protocol: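 E. coli BW25113 in LB (100 µl, 96-well, no shaking) was exposed to 10 µM of each compound (here the ChemBridge subset of a ~30,000-member library) and grown at 37°C for 24 h or 15°C for 48 h, in duplicate. Growth was read as OD600 and the duplicate ODs were normalized across screening plates to correct plate-to-plate variation.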

SMILES	plate-normalized OD600 growth (temperature: 15°C, 48 h)	plate-normalized OD600 growth (temperature: 37°C, 24 h)
CN1C(=O)C(C2(C#N)CCCCC2)C(=O)N(C)C1=O	0.264	0.635
Cc1cccc(CN2CCN(c3ccccc3)CC2)c1	0.223	0.663
COc1cc(Cc2ccc(N)c(OC)c2)ccc1N	0.255	0.625
CN1C(=O)N(C)C(=O)C(CCc2ccncc2)(CCc2ccncc2)C1=O	0.266	0.631
COC1CCCCC1NC1CCCCC1 (stereo not given)	0.234	0.614
CCOc1cc(/C=C/[N+](=O)[O-])ccc1O	0.209	0.585
Cc1ccccc1-n1c(/C=C/c2ccccc2[N+](=O)[O-])nc2ccccc2c1=O	0.239	0.651
Cc1ccc(-c2nc3ccccc3c(=O)n2-c2cccc(O)c2)cc1	0.247	0.61
Fc1ccc(N2CCN(CCc3ccccc3)CC2)cc1	0.24	0.615
Cc1[nH]c2ccccc2c1CCCNC1CCCCC1	0.264	0.644
OCCN1CCN(Cc2ccc(F)c(F)c2)CC1	0.247	0.612
Cc1cccc(C)c1-n1nnnc1C1(Nc2cccc(O)c2)CCCCC1	0.252	0.643
Fc1ccc(CN2CCN(c3cccc(Cl)c3)CC2)c(F)c1	0.253	0.623
COc1cccc(CN2CCN(c3cccc(Cl)c3)CC2)c1	0.26	0.623
COc1cc(CN2C[C@@H]3C[C@@H](C2)c2cccc(=O)n2C3)cc(I)c1O	0.263	0.634
Cc1ccccc1CN1CCN(c2ccc([N+](=O)[O-])cc2)CC1	0.23	0.605
Oc1cccc(CN2CCN(c3ccccc3Cl)CC2)c1	0.26	0.611
O=c1cccc2n1C[C@H]1C[C@H]2CN(Cc2cccc(Cl)c2Cl)C1	0.28	0.659
Nc1ccc(Oc2ccc(N)cc2)cc1	0.168	0.608
CCC(N)C(=O)c1ccc(Br)cc1 (stereo not given)	0.219	0.624
Cc1ccc2c(c1)C1CN(C)CCC1N2 (stereo not given)	0.227	0.61
COc1ccc(N2CCN(Cc3ccc(N(C)C)cc3)CC2)cc1	0.271	0.65
O=c1cccc2n1C[C@H]1C[C@H]2CN(Cc2c(Cl)cccc2Cl)C1	0.284	0.625
COc1ccc(CN2C(=O)CC(=O)NC2=O)cc1	0.265	0.633
CCN1CCN(Cc2ccc(OC)c(C)c2)CC1	0.261	0.606
COc1ccc(Br)cc1CN1CCN(C)CC1	0.26	0.617
Oc1cccc(CN2CCN(c3ccc(F)cc3)CC2)c1	0.222	0.646
COc1ccccc1N1CCN(Cc2ccc(N(C)C)cc2)CC1	0.234	0.615
Clc1cccc(N2CCN(Cc3ccc4c(c3)OCO4)CC2)c1	0.275	0.647
COc1cccc(CN2CCN(c3ccccc3)CC2)c1	0.252	0.608
